Source: PubChem
RGS4-Gao reg: modulates binding of RGS4 to human Galphao; binding response (% of control), % at 10 µM; actives 0.33% (n = 220,000); AID 1415; P09471; Multiplexed bead flow cytometry; actives lie on both sides; in the data active = binding response below about 49% or above about 150%; inactive = in between;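 note: fluorescent Galphao activated with aluminum fluoride binding bead-coupled RGS4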
Target sequence (P09471 whole entry, looked up): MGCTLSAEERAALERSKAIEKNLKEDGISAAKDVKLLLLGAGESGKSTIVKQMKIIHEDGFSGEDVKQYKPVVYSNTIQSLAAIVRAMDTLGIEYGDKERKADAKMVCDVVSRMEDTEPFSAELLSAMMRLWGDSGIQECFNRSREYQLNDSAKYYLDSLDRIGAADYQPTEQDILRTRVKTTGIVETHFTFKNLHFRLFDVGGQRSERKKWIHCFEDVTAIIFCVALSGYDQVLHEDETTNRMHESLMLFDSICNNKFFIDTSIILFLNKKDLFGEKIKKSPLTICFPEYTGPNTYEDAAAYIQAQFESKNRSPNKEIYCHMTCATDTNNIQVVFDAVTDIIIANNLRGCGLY
RGS16-Gao HTS: regulators of human RGS16-Galphao interaction. O15492+P09471. binding response (% of control), % at 10 µM. actives 0.38% (n = 220,000). bead-based flow cytometry RGS16-Galphao binding, fluorescence; actives lie on both sides;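 note: Galphao activated by GDP with aluminum fluoride before binding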
Target sequence (O15492 whole entry, looked up): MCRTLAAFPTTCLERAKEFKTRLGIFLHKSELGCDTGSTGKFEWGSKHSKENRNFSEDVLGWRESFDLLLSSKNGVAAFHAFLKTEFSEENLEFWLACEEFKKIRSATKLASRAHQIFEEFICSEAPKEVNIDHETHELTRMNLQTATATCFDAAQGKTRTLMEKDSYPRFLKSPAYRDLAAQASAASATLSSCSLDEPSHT
Target sequence (P09471 whole entry, looked up): as the sequence (P09471 whole entry, looked up) above
Avidin bead fluor: compound fluoresces at 488/530 nm on avidin beads | compound fluorescence 488/530 nm, flow cytometry; hits give high values | fluorescence (KMESF) at 10 µM | actives 0.38% (n = 220,000) | AID 1775; in the data active = fluorescence above about 47
GSH fluor: compound fluoresces at 488/530 nm on GSH beads | GSH beads flow cytometry, compound fluorescence 488/530 nm; hits give high values | fluorescence (KMESF) at 10 µM | actives 0.25% (n = 190,000) | AID 1776; in the data active = fluorescence above about 89;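 note: glutathione beads carrying GST-tagged Bcl family fusion proteins plus one bare bead set; values are compound well signal with DMSO vehicle wells as background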
RGS7-Gao: modulates binding of RGS7 to human Galphao; Multiplexed bead flow cytometry; actives lie on both sides; actives 0.35% (n = 220,000); binding response (% of control), % at 10 µM; in the data active = binding response below about 49% or above about 150%; inconclusive = no clear call, values can overlap the other calls; inactive = in between;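 note: fluorescent Galphao held in activated GDP-AlF4 state binding bead-coupled RGS7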
RGS8-Gao: regulators of human RGS8-Galphao interaction; P09471; multiplexed bead flow cytometry, RGS8-Galphao binding; actives lie on both sides; response (percent of control binding), % at 10 µM; actives 0.34% (n = 220,000); in the data active = response below about 60% or above about 140%; inactive = in between;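 note: Galphao activated as the GDP aluminium fluoride complex binding bead-coupled RGS8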
RGS4-Gao HTS: RGS4-Galphao interaction regulator (human); actives 99% (n = 1,600); shares compounds with RGS16-Gao HTS; multiplexed bead flow cytometry, RGS–Galpha-o binding; RGS4–Galpha-o binding response, % at 10 µM;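 note: fluorescently labeled Galpha-o bound to GDP with aluminium fluoride binding biotinylated RGS beads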
Biotin-avidin: interferes with biotinylated probe binding to avidin beads; shares compounds with RGS16-Gao HTS; streptavidin beads, fluorescein-biotin binding, flow cytometry; inhibition, % at 10 µM; 1,700 tested, under 10 active; AID 1783;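 active = inhibition above 50%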;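 note: median green fluorescence of gated singlet beads compared with DMSO control wells; 0% = DMSO wells and 100% = complete loss of bead fluorescence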
RGS8-Gao single: confirmation of regulators of human RGS8-Galphao interaction; shares compounds with RGS16-Gao HTS; binding response (% of control), % at 10 µM; bead-based flow cytometry RGS8-Galphao binding, fluorescence; actives lie on both sides; actives 3% (n = 1,700); in the data active = binding response below about 72% or above about 130%; inactive = in between;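 note: Galphao activated as GDP AlF4 complex before binding bead RGS8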
RGS7-Gao single: RGS7-Galphao interaction regulation, single point confirmation; shares compounds with RGS16-Gao HTS; bead-based flow cytometry RGS7-Galphao binding; actives lie on both sides; response (percent of control binding), % at 10 µM; actives 7.8% (n = 1,700); AID 1837; in the data active = response below about 75% or above about 130%; inactive = in between;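 note: fluorescent Galphao activated with GDP and aluminum fluoride binding bead-coupled RGS7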
RGS16-Gao conf: confirmation of regulators of human RGS16-Galphao interaction. response (% of control binding), % at 10 µM. actives 4% (n = 1,700). shares compounds with RGS16-Gao HTS. bead-based flow cytometry, RGS16-Galphao binding; actives lie on both sides; in the data active = response below about 74% or above about 130%; inactive = in between;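 note: Galphao activated as the GDP aluminium fluoride complex binding bead-coupled RGS16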
RGS4-Gao confirm: RGS4-Galphao interaction regulation, single point confirmation; actives 4% (n = 1,700); shares compounds with RGS16-Gao HTS; RGS4-Galphao binding, multiplexed bead flow cytometry; actives lie on both sides; binding response (% of control), % at 10 µM; in the data active = binding response below about 74% or above about 130%; inactive = in between
RGS19-Gao conf: confirmation of regulators of human RGS19-Galphao interaction; shares compounds with RGS16-Gao HTS; bead-based flow cytometry RGS19-Galphao binding; actives lie on both sides; response (percent of control binding), % at 10 µM; actives 5% (n = 1,700); AID 1841; in the data active = response below about 50% or above about 160%; inactive = in between;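 note: 100% = no compound control and 0% = blank background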
An asterisk follows results filed as active; i = inactive; ? = inconclusive; . = no result shown; [ ] = dose if it differs, or a comment. Hits are enriched below; roughly 1.2% of the tested compounds scored in any of these assays. Unless noted, the rule behind the calls is not given here.

SMILES	RGS4-Gao reg	RGS16-Gao HTS	Avidin bead fluor	GSH fluor	RGS7-Gao	RGS8-Gao	Biotin-avidin	RGS8-Gao single	RGS7-Gao single	RGS16-Gao conf	RGS4-Gao confirm	RGS19-Gao conf	others
Cc1ccc(-n2c(N)c(C(=O)N3CCOCC3)sc2=S)cc1	120	228	13	21	120	146*[activator]	.	.	.	.	.	.	RGS4-Gao HTS=120*
Cc1ccc(C(=O)Nc2nc(COc3ccccc3)cs2)s1	.	.	.	44	.	.	-1	104	100	101	104	107
Cc1cccc(NC(=O)CCn2ccnc2C)c1	22*	13*	0	30	16*	14*	-1	102	94	102	98	96
Cc1onc(-c2ccccc2Cl)c1C(=O)Nc1ccc(Cl)cn1	98	110	4	.	?	102	.	.	.	.	.	.
O=C(O)CSc1ncnc2sc(-c3ccccc3)cc12	96	98	8	17	94	97	.	.	.	.	.	.
Cc1cc2cc3c(cc2nc1SCC(=O)Nc1nc(C)c(C)s1)OCO3	164*[activator]	213	10	59	121	108	i	101	110	105	103	134
Cc1nn(CCC(=O)O)c(C)c1C	103	107	79*	16	165*[activator]	93	0	100	95	105	100	105	RGS4-Gao HTS=103*
COc1cc(C(=S)N2CCOCC2)ccc1OC(=O)c1cc([N+](=O)[O-])c(C)c([N+](=O)[O-])c1	86	6.2*	6	5	91	80	-1	102	98	102	101	95	RGS4-Gao HTS=86*
Cc1nnc(Nc2ccc3c(c2)ncn3C)c2ccccc12	115	220	13	25	114	146*[activator]	1	108	107	106	104	107	RGS4-Gao HTS=115*
CC(OC(=O)c1ccccc1NS(=O)(=O)c1cccc(N)c1)C(=O)N(C)Cc1ccccc1 (configuration not stated)	91	12*	8	8	86	73	1	100	104	102	102	91	RGS4-Gao HTS=91*
CCc1nccn1S(=O)(=O)c1cc(OC)c(Cl)cc1OC	-222*	77	-4	12	-76*	12*	-1	101	75*	89	84	57
CCCn1c(C)cc(C(=O)COc2ccc(-c3nnco3)cc2)c1C	96	102	25	9	96	95	.	.	.	.	.	.
O=c1c2c3c(sc2nc(NCCOCCO)n1Cc1ccco1)CCCCC3	39*	32	1	.	?	46*	2	103	106	105	106	121
CCC(C)(C)NC(=O)c1cc(C(=O)OC)cc([N+](=O)[O-])c1	97	108	8	30	100	99	.	.	.	.	.	.
O=C(C1CCN(S(=O)(=O)c2cccc3cccnc23)CC1)N1CCN(C2CCCCC2)CC1	102	102	27	14	105	102	.	.	.	.	.	.
CCCCN(CCCC)c1cn[nH]c(=O)c1Cl	22*	9.8*	1	12	16*	13*	0	104	109	109	103	107
CC(=O)c1sc(N/N=C\c2ccccc2O)nc1C	100	101	13	15	99	102	.	.	.	.	.	.
CCC(CC)C(=O)NCCc1ccc(OC)c(OC)c1	102	103	35	10	101	101	.	.	.	.	.	.
COc1cc(C(=O)Nc2ccc3c(c2)CCN3C(C)=O)cc(OC)c1OC	207*[activator]	170	21	34	186*[activator]	109	0	107	112	111	106	118
CC[n+]1c(/C=C2\C=C(C)CC(C)(C)C2)sc2ccccc21	98	91	11	29	105	94	.	.	.	.	.	.
CCOC(=O)C(NCCCO)c1ccccc1 (configuration not stated)	.	.	.	43	.	.	2	109	89	109	97	55
CSC1=NC(=O)/C(=C\c2cccc3ccccc23)S1	124	113	200*	11	223*[activator]	97	-1	101	98	99	97	95	RGS4-Gao HTS=124*
CCN1CCN(C(=O)C2CCN(S(=O)(=O)c3cccc4cccnc34)CC2)CC1	104	192*[activator]	13	20	115	120	-1	101	100	105	103	103	RGS4-Gao HTS=104*
CC(=O)Nc1nc(COc2ccccc2)cs1	101	96	7	20	99	97	.	.	.	.	.	.
Cc1cc(NC(=O)CSc2nc3c(c(=O)n2-c2ccc(Br)cc2)SCC3)no1	86	36	5	16	92	82	.	.	.	.	.	.
CC12CS(=O)(=O)CC1SC(=S)N2Cc1ccccc1 (configuration not stated)	99	100	9	26	102	99	.	.	.	.	.	.
CSCCC(NC(=O)c1cccc([N+](=O)[O-])c1)c1nc2ccccc2[nH]1 (configuration not stated)	100	105	4	9	100	109	.	.	.	.	.	.
Cc1ccc(C(C)NC(=O)C2CCCO2)cc1C (configuration not stated)	.	.	.	19	.	.	0	98	103	100	100	87
OC(COc1ccc(-c2ccccc2)cc1)CN1CCOCC1 (configuration not stated)	104	102	13	28	104	101	.	.	.	.	.	.
